According to PubChem BioAssay AID1521 (The Scripps Research Institute Molecular Screening Center, 2009):
This is one part of the list. Values without a mark were called inactive. The source made the active and inactive calls.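 The calls were made as follows: active = mean inhibition above the hit cutoff derived in the earlier primary screen (cut at about 25% in these data); inactive = the rest.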

Test: reduced survival of JAK2V617F-driven Ba/F3 cells – cell-based, Ba/F3 EpoR-JAK2V617F, luminescence, triplicate, JAK2V617F inhibitor project, confirmation (AID 1521);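 also: 0% = DMSO-treated cells and 100% = JAK inhibitor I control wells; higher means lower luminescence from reduced cell ATP and viability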
Conditions: Ba/F3 EpoR-JAK2V617F viability, CellTiter-Glo luminescence; at 5.6 µM; active compounds read high

**Q.** For Cc1ccc(C2=NN(C)c3nc4ccccc4n3C2)cc1, which inhibition is on record?
**A.** Its inhibition is -7.33%.

**Q.** With COc1ccc(Cc2nnc(N/N=C/c3ccccc3O)[nH]c2=O)cc1OC as the compound, how does the inhibition read?
**A.** Its inhibition is 98.9% (active).

**Q.** For CSCC(=O)N1CCCC(C(=O)c2cc(F)ccc2F)C1 (stereo not drawn), which inhibition is on record?
**A.** The inhibition was -9.05%.

**Q.** Which inhibition does the source give for CCCc1nc2ccccc2c(=O)n1/N=C/c1ccc(O)c(O)c1 here?
**A.** Its inhibition is 67.2% (active).

**Q.** For Cc1ccc(NC(=S)N(CCCN2CCC(C)CC2)Cc2ccco2)cc1, which inhibition is on record?
**A.** The inhibition was 52.5% (active).

**Q.** Which inhibition does the source give for COc1cc(OC)c(C(=O)NC2CCCCCC2)cc1OC here?
**A.** The inhibition was 18.7%.

**Q.** Which inhibition does the source give for O=c1oc2ccccc2cc1-c1cn(-c2ccccc2)c(=S)[nH]1 here?
**A.** Its inhibition is 92.7% (active).

**Q.** Which inhibition does the source give for O=C(CCl)N(Cc1cccc([N+](=O)[O-])c1)c1cccc(Cl)c1 here?
**A.** Its inhibition is 99.7% (active).

**Q.** Which inhibition does the source give for CCCn1c(NC(=O)C23CC4CC(CC(O)(C4)C2)C3)nc2ccccc21 here?
**A.** The inhibition was -6.61%.

**Q.** Which inhibition does the source give for COc1ccc(OC)c(Nc2nc(-c3ccc(O)c(O)c3)cs2)c1 here?
**A.** Its inhibition is 99% (active).

**Q.** For Cc1cccc(NC(=O)c2ccc([N+](=O)[O-])o2)c1, which inhibition is on record?
**A.** The inhibition was 84.7% (active).

**Q.** Which inhibition does the source give for COc1ccc(-c2csc(Nc3ccc(O)cc3)n2)cc1 here?
**A.** Its inhibition is 97.2% (active).

**Q.** With Cn1c(CCN2CCCCCC2)nc2cc(NC(=O)Nc3ccccc3)ccc21 as the compound, how does the inhibition read?
**A.** Its inhibition is -1.25%.

**Q.** For CN(Cc1ccc2nsnc2c1)Cc1nc(Cc2cccc(F)c2)no1, which inhibition is on record?
**A.** Its inhibition is 7.27%.

**Q.** With Oc1ccc(/C=N/Nc2ccc(C(F)(F)F)cn2)cc1O as the compound, how does the inhibition read?
**A.** The inhibition was 99.2% (active).

**Q.** For N#C/C=C\Oc1ccc(Cl)cc1N, which inhibition is on record?
**A.** Its inhibition is 39.2% (active).

**Q.** With O=C(CCl)Nc1ccc(Sc2ccc(NC(=O)CCl)cc2)cc1 as the compound, how does the inhibition read?
**A.** Its inhibition is 99.7% (active).

**Q.** For CCn1c(/C=C/c2ccc([N+](=O)[O-])o2)nc2ccccc2c1=O, which inhibition is on record?
**A.** Its inhibition is 99.1% (active).

**Q.** For Cc1ccc(S(=O)(=O)C2(S(=O)(=O)c3ccc(C)cc3)CCCC2)cc1, which inhibition is on record?
**A.** The inhibition was 62.1% (active).

**Q.** Which inhibition does the source give for CCC1CCCCN1CCCNC(=O)c1cc2c(Cl)nc3ccccc3c2s1 (stereo not drawn) here?
**A.** Its inhibition is 12.1%.

**Q.** With c1ccc2c(c1)CSc1sccc1C2=C1CCNCC1 as the compound, how does the inhibition read?
**A.** The inhibition was 57.9% (active).

**Q.** For COc1cc(OC)cc(C(=O)N[C@H](C(=O)Nc2nc3ccccc3[nH]2)C(C)C)c1, which inhibition is on record?
**A.** Its inhibition is 99.1% (active).

**Q.** With COc1ccccc1N1CCN(Cc2ccc(OC)c3ccccc23)CC1 as the compound, how does the inhibition read?
**A.** The inhibition was 31.5% (active).
